Compounds with a hit are over-represented: about 4.1% of the library has one in this group of screens.
hcDAF12 agonist = H. contortus DAF-12 nuclear receptor activators, primary screen, cell-based, luminescence, HEK293, lit1-tk-luc reporter | HEK293 hcDAF-12 lit1-tk-luc reporter; 0% DMSO, 100% Δ7-dafachronic acid | activation, % at 6.8 µM | actives 1.4% (n = 370,000) | AID 652067, 2013;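 active = activation above the mean of all tested compounds plus 3 SD, cut at about 5.5% in these data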;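 note: 100% = response to 3 µM Δ7-dafachronic acid high control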
hgDAF12 agonist = H. glycines DAF-12 receptor agonists, primary screen, cell-based, luminescence, HEK293, GAL4 fusion, UAS-luciferase; actives 1.8% (n = 370,000); AID 687014, 2013; HEK293 GAL4-hgDAF12 UAS-luciferase reporter, agonist luminescence; normalized to butyrate control; activation, % at 6.8 µM;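 active = activation above a cutoff set at the mean of all screened compounds plus 3 SD, cut at about 10% in these data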;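 note: 0% = DMSO wells and 100% = sodium butyrate wells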
DAX1 inh-1 = DAX1 (NR0B1) inhibitors, primary screen, cell-based, HEK293, Gal4-DAX1, luciferase luminescence | Nuclear receptor subfamily 0 group B member 1 (Homo sapiens), P51843 | actives 0.99% (n = 340,000) | inhibition, % at 6.75 µM | HEK293 Gal4-DAX1 luciferase reporter | AID 504766, 2011;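 active = inhibition above the mean over all tested compounds plus 3 SD, cut at about 4.2% in these data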;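 note: 0% = DAX1-transfected cells with DMSO and 100% = empty-vector control cells with DMSO; inhibition shows as a rise in luminescence from relieved DAX1 repression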
ssDAF12 agonist = S. stercoralis DAF-12 nuclear receptor activators, primary screen, cell-based, luminescence, HEK293, GRIP1 co-expression, lit1-tk-luc. activation, % at 6.8 µM. AID 652126, 2013. HEK293 ssDAF-12/GRIP1 lit1-tk-luc reporter; % of 3 µM dafachronic acid response. Nuclear hormone receptor DAF-12 (Strongyloides stercoralis). actives 1% (n = 370,000);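 active = activation above the mean over all tested compounds plus 3 SD, cut at about 0.9% in these data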;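 note: 0% = DMSO-only wells and 100% = 3 µM delta7-dafachronic acid wells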
DAX1 inh-2 = DAX1 (NR0B1) inhibitors on StAR promoter, primary screen, cell-based, luminescence, SF-1 (NR5A1), full-length DAX-1; HEK293T StAR-luciferase reporter, SF-1/DAX-1 repression relief; inhibition, % at 6.8 µM; actives 1.1% (n = 370,000); AID 652010, 2013;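 active = inhibition above the mean over all tested compounds plus 3 SD, cut at about 3.6% in these data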;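 note: 0% = DAX-1 cells with DMSO and 100% = cells lacking DAX-1 with DMSO; higher inhibition means more luminescence from relief of DAX-1 repression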
DAX1 conf = DAX1 (NR0B1) inhibitors relieving SF-1 repression, confirmation, cell-based, luminescence, HEK293T, full-length DAX-1, SF-1 activated StAR promoter | actives 87% (n = 2,400) | shares compounds with DAX1 inh-2 | AID 652134, 2013 | inhibition, % at 6.8 µM | HEK293T StAR-promoter luciferase reporter, SF-1/DAX-1 repression;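 active = inhibition above the average of every tested compound plus 3 SD, cut at about 3.8% in these data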;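 note: 0% = DAX-1 cells with DMSO and 100% = no DAX-1 control cells with DMSO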
Target sequence (P51843 whole entry, looked up): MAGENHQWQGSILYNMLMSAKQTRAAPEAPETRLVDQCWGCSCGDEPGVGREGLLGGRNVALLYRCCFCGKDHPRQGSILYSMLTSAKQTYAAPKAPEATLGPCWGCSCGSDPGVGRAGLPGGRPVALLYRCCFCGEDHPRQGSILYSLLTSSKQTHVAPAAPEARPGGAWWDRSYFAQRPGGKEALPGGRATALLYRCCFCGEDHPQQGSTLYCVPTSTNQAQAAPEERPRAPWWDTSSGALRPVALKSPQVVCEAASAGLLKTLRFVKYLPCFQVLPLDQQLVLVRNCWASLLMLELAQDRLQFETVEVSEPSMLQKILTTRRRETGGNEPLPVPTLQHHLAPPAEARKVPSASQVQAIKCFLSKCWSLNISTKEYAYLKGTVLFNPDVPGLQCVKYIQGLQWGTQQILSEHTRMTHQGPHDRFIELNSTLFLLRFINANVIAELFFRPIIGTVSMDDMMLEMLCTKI
SF1 AF2mut Luc = StAR reporter signal changes without DAX1, counter-screen for DAX1 inhibitor project, cell-based, luminescence, AF-2 mutant SF-1, transactivation | actives 78% (n = 2,400) | HEK293 StAR-luciferase, SF-1 AF2 mutant | shares compounds with DAX1 inh-2 | inhibition, % at 6.8 µM;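 active = inhibition above the mean of all tested compounds plus 3 SD, cut at about 3% in these data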;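 note: 0% = DAX-1 transfected cells with DMSO and 100% = cells without DAX-1 with DMSO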
LXRb hcDAF ctr = LXR agonists, Gal4 luciferase reporter, confirmation, counter-screen for hcDAF-12 agonist project, cell-based, luminescence, HEK293, H. contortus campaign | shares compounds with hcDAF12 agonist | HEK293 Gal4-LXR tk-luc reporter, 24 h; normalized: DMSO 0%, positive control 100% | activation, % at 6.8 µM | 3,400 tested, under 10 active;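 active = mean percent activation of the reporter above a cutoff set as the average over tested compounds plus their standard deviation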
hcDAF12 ag = H. contortus DAF-12 receptor agonists, confirmation, cell-based, luminescence, HEK293, lit1-tk-luc, triplicate; shares compounds with hcDAF12 agonist; HEK293 hcDAF-12 lit1-tk-luc reporter; % of Δ7-dafachronic acid response; activation, % at 6.8 µM; actives 61% (n = 3,400); AID 743032, 2013;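 active = mean activation across triplicate tests above the threshold derived from the earlier primary screen, cut at about 5.5% in these data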;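 note: 0% = DMSO only wells and 100% = 3 µM Δ7-dafachronic acid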
* hit, by the source's call; / = not tested or not shown; ! = not active in a repeat.

SMILES | hcDAF12 agonist | hgDAF12 agonist | DAX1 inh-1 | ssDAF12 agonist | DAX1 inh-2 | DAX1 conf | SF1 AF2mut Luc | LXRb hcDAF ctr | hcDAF12 ag
Cc1csc(SCC(=O)c2cc(C)n(Cc3cccs3)c2C)n1 | -3 | -9 | -4 | -2 | -3 | / | / | / | /
COc1ccc(N2CCN(Cc3nnnn3C3CCCCC3)CC2)cc1 | 0 | 1 | 0 | -1 | 1 | / | / | / | /
O=C(/C=C/Nc1cccc(O)c1)c1ccccc1 | 7.0* | 7 | -2 | 0 | 6.6* | 13* | 6.0* | 2 | 13*
CCc1nnc(NC(=O)CSc2nc(C)cc(C)c2C#N)s1 | 7.7* | 11* | -1 | -1 | 6.7* | 15* | 8.4* | 1 | 9.5*
CCC(=O)c1ccc(/C=C/c2nc3ccccc3n2C)o1 | 6.9* | 25* | 0 | 1.4* | 4.7* | 8.8* | 5.4* | 1 | 6.7*
O=C(CCc1c[nH]c2ccccc12)NCCc1ccc(O)cc1 | 0 | -1 | -1 | -1 | 0 | / | / | / | /
COC(=O)CSc1nc2cc(C)cc(C)c2cc1C#N | 1 | 6 | -1 | -1 | 0 | / | / | / | /
CCOc1ncccc1C(=O)OCC(=O)Nc1c(C)cc(C)cc1C | -1 | -1 | 0 | 0 | 0 | / | / | / | /
Cc1noc(C)c1-c1ccc(C(=O)NCCc2ccccc2)c2occc12 | 2 | 2 | / | 0 | 1 | / | / | / | /
c1ccc(-c2cn3c4c(sc3n2)CCCC4)cc1 | 8.5* | 5 | -3 | 0 | 6.2*! | 10.0* | 1 | 1 | 19*
COc1ccc(NC(=O)Nc2cc(C)ccn2)cc1 | 7.3* | 19* | -2 | 1 | 5.0* | 17* | 8.2* | 2 | 8.9*
CCOC(=O)c1c(SCC(=O)Nc2nccs2)nc(C)c(C)c1C | 11* | 5 | 0 | 0 | 6.6* | 4.1* | 2 | 0 | 2
CCOc1ccccc1NC(=O)CSc1nc2ccccc2nc1N1CCOCC1 | 3 | -2 | 1 | 0 | 0 | / | / | / | /
COc1ccccc1NC(CC(=O)c1ccccc1)C(=O)OCC(=O)c1ccc(F)cc1 (stereo unspecified) | 18* | 18* | 1 | 2.7* | 6.2* | 15* | 6.6* | 3 | 19*
Cc1cc(C(=O)CSc2nnc(N)s2)c(C)n1Cc1cccs1 | 6.7* | 8 | -4 | 0 | 6.2* | 16* | 2 | 1 | 4
Cc1ccc(C#N)c(SCC(=O)Nc2nccs2)n1 | 18* | 20* | 0 | 3.0* | 6.3* | 12* | 6.6* | 2 | 22*

Screening data: PubChem BioAssay, The Scripps Research Institute Molecular Screening Center
